Laboratory results published in PubChem BioAssay AID2221 (Broad Institute, 2009).
Among all 290,000 compounds or so, about 2,200 (0.76%) were called active. The sample holds actives, similar compounds and a random draw of the others, so the mix is not that of the screen. Rule as the data show it: active = inhibition above about 30%; inconclusive = no clear call, values can overlap the other calls; inactive = below that.

molecular target: Protein RecA (Mycobacterium tuberculosis (strain ATCC 25618 / H37Rv)) (UniProt P9WHJ3); assay: Mtb RecA intein splicing inhibitors, primary screen, biochemical, fluorescence, HTS (AID 2221); conditions: cell-free RecA intein splicing, active compounds read high, concentration not given here;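 also: 0% = vehicle wells and 100% = reference inhibitor control wells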
Sequence (P9WHJ3 whole entry, looked up): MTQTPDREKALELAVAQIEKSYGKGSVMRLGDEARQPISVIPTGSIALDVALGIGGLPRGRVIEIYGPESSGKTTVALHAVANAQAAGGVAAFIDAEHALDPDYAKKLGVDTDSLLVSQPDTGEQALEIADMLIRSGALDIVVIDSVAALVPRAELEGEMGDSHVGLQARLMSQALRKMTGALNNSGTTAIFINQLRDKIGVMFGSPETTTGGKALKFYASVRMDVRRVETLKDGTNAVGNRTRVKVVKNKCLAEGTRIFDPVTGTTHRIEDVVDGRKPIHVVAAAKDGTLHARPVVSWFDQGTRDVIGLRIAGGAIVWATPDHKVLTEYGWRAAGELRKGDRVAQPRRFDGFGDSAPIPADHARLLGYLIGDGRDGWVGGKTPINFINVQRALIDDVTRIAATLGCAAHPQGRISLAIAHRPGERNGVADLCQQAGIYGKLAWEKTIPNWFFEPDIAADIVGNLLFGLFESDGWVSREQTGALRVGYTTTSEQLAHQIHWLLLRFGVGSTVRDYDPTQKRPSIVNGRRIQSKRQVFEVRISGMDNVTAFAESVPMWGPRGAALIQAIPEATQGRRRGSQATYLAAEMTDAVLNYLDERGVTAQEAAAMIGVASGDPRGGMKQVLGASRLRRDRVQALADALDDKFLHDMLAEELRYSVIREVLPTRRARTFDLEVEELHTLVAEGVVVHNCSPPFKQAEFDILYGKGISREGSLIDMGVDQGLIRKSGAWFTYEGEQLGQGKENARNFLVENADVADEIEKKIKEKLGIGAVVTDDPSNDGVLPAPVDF

SMILES | inhibition
CCn1c(CC(=O)Nc2ccccc2)nnc1SCC(=O)N1CCOCC1 | -3.34% (inactive)
CN(C(=O)CSc1nnc(N)s1)c1c(N)n(Cc2ccccc2)c(=O)[nH]c1=O | -0.327% (inactive)
Cc1cc(/C=C2/SC(=O)N(CC(=O)OC(C)C)C2=O)c(C)n1C | -2.4% (inactive)
COc1cccc(NC(=O)c2ccc3c(SCC(=O)O)c4c(nc3c2)CCCC4)c1 | 16.6% (inactive)
Cc1nn(C(C)(C)C)c(OC(=O)CC(C)C)c1S(=O)(=O)c1ccccc1 | 8.28% (inactive)
COc1ccc(C2C(C#N)=C(N)Oc3cc(N)ccc32)cc1OC (stereo not drawn) | -13.5% (inactive)
CCN(CC)c1ccc2cc(C(N)=O)/c(=N\NC(=O)c3ccncc3)oc2c1 | -24.7% (inactive)
CCOC(=O)CN1C(=O)C(=O)c2cc(C)ccc21 | 1.57% (inactive)
CN(c1ccccc1)c1ccc([N+](=O)[O-])c2nonc12 | 63.5% (active)
CCOc1ccc(NC(=O)c2nc(SCC)ncc2Cl)cc1 | -3.31% (inactive)
NC(=O)CC[C@@H]1NC(=O)[C@H](CO)NC(=O)c2cc([N+](=O)[O-])cc(I)c2NCC[C@@H](C(N)=O)NC1=O | 30.3% (active)
Cc1ccc(C(=O)N/N=C\c2cc(Br)c(Br)o2)cn1 | 32% (active)
COC(=O)C1=C(C(=O)OC)C(c2cc([N+](=O)[O-])ccc2O)c2sc(=O)[nH]c2S1 (stereo not drawn) | -7.2% (inactive)
CCOC(=O)N1CCC(c2cc(=O)n(-c3ccccc3)[nH]2)CC1 | 95.5% (active)
O=C1/C(=C\c2ccc3c(c2)OCO3)N2CCC1CC2 | -0.267% (inactive)
Cc1[nH]n(-c2cccc(Cl)c2)c(=O)c1-c1ccc(Cl)cc1 | 8.51% (inactive)
CC(OC(=O)CNC(=O)c1cccc(F)c1)C(=O)NC1CCCCC1C (stereo not drawn) | -0.912% (inactive)
CCOC(=O)C(C)n1cnc2c(nnn2-c2ccc(F)cc2)c1=O (stereo not drawn) | -0.542% (inactive)
O=C(CN(C(=O)c1csnn1)c1cccc(Cl)c1)NC1CCCC1 | -3.49% (inactive)
CCOC(=O)C1Cn2c(nc3c(c2=O)C(C)(CC)Cc2ccccc2-3)S1 (stereo not drawn) | -3.72% (inactive)

SMILES | inhibition
O=[N+]([O-])c1ccc(N2CCN(c3ccc(F)cc3)CC2)cn1 | 0.617% (inactive)
CCN=c1sc(C(=O)Nc2ccccc2)c(C)n1CC | -1.39% (inactive)
CCC(c1nnnn1Cc1ccccc1)N(Cc1cc2cc(OC)ccc2[nH]c1=O)CC1CCCO1 (stereo not drawn) | -10.9% (inactive)
O=c1[nH]n2c(-c3ccccc3)nc(O)c2c2ccccc12 | -1.37% (inactive)
COc1ccccc1N1CCN(S(=O)(=O)c2ccc(Cl)cc2)CC1 | 13.3% (inactive)
Cc1nnc(NC(=O)CCCOc2ccccc2)s1 | -1.92% (inactive)
COc1ccc(C(=O)NC(=S)NNC(=O)CCc2ccccc2)cc1 | 34.5% (active)
COc1cccc(/C=N/Nc2ncc(C(F)(F)F)cc2Cl)c1O | -2.37% (inactive)
Cc1ccc(S(=O)(=O)NC2(C(F)(F)F)NC(=O)N(CCc3ccccc3)C2=O)cc1 (stereo not drawn) | -2.6% (inactive)
CC1=NN(Cc2ccccc2)C(=O)/C1=C/c1ccc(N(C)C)cc1 | 42.9% (active)
CCCCOC(=O)CNc1nnc(SCC(=O)OCC)[nH]c1=O | 77.5% (active)
Cc1ccc(S(=O)(=O)CC(=O)Nc2nnc(C)s2)cc1 | -0.704% (inactive)
Oc1c(Cl)cc(Cl)c(Cl)c1Cc1c(O)c(Cl)cc(Cl)c1Cl | 43.2% (active)
CN(c1ccc(OCC(=O)O)cc1)S(=O)(=O)c1ccc2ccccc2c1 | 1.36% (inactive)
Cc1ccsc1/C=N/Nc1ccc(Cl)nn1 | 0.218% (inactive)
COc1ccc(C(CCN(Cc2ccc(OC)c(OC)c2)C(=O)CCl)c2ccccc2)cc1 (stereo not drawn) | 77.7% (active)
CSc1ccccc1NC(=O)C(C)N1C(=O)c2ccccc2S1(=O)=O (stereo not drawn) | 1.38% (inactive)
CCOC(=O)N1CCC(NC(=O)CCc2ccccc2)CC1 | -0.782% (inactive)
COc1ccc(N2CC(C(=O)NCCS(=O)(=O)N3CCN(c4ccccc4)CC3)CC2=O)cc1 (stereo not drawn) | -1.96% (inactive)
Cc1ccc(Nc2cc(C)nc3c(C)ccc([N+](=O)[O-])c23)cc1 | 63.3% (active)

SMILES | inhibition
COc1ccc(C(=O)NCCSc2ccccc2C)cc1 | 3.07% (inactive)
CCc1ccccc1N(CC(=O)NCC1CCCO1)C(=O)CCC(=O)Nc1nccs1 (stereo not drawn) | -1.77% (inactive)
CCCCN1C(=O)/C(=C(/C#N)C(N)=O)c2ccccc21 | 1.79% (inactive)
Cn1c2c(c(=O)n(C)c1=O)C(c1cccc(F)c1)C(C#N)=C(N)O2 (stereo not drawn) | -1.55% (inactive)
CC(=O)Nc1cccc(NC(=O)CSc2nccn2Cc2ccc(F)cc2)c1 | -1.4% (inactive)
Cc1ccc(OCc2nc3ccccc3n2C)cc1 | 1.88% (inactive)
CN(c1cccc(NC(=O)Nc2ccc(Cl)cc2)c1)S(C)(=O)=O | 4.89% (inactive)
O=S(=O)(c1cnccc1N1CCN(/N=C/c2ccc(Br)cc2)CC1)N1CCCCC1 | -5.35% (inactive)
COc1ccc(NC(=O)CCCNC(=O)Cn2cnc3sc4c(c3c2=O)CCCC4)cc1OC | 1.78% (inactive)
Cc1c(-c2ccccc2)nc(N)c(C#N)c1-c1cccs1 | -1.05% (inactive)
COc1ccc(NC(=O)c2cc(-c3cc(OC)c(OC)c(OC)c3)nc3ccccc23)c(OC)c1 | 10.4% (inactive)
O=C(COc1ccc(Cl)cc1Cl)NCCCNC(=O)c1cnccn1 | 1.17% (inactive)
Cc1ccc(CNC(=O)COc2ccc3c(c2)CCC3)cc1 | 1.94% (inactive)
CCCc1nc2c([nH]1)C(c1cccnc1)C(C#N)=C(N)O2 (stereo not drawn) | -1.72% (inactive)
O=C(Nc1ccc(Cl)cc1)C1c2cccc[n+]2CC(=O)N1Cc1ccc2c(c1)OCO2 (stereo not drawn) | 36.5% (active)
O=C(NCCCn1ccnc1)c1cc2c(s1)CCCC2 | 1.03% (inactive)
COC(=O)CC1=NN(c2nc(C)cc(C)n2)C(=O)C1 | 36.2% (active)
O=C(c1ccc[nH]c1=S)N1CCN(S(=O)(=O)c2ccc(Br)cc2Cl)CC1 | -3.23% (inactive)
